Bioassay records from PubChem.
CHO-K1 Ca antag = M1 antagonist counterscreen hit in parental CHO-K1 cells | ATP-induced calcium, Fluo-8 fluorescence | hit rate 0.6% among 360,000 | inhibition, % at 3 µM;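 active = inhibition above a per-plate cutoff, the plate's mean sample inhibition plus 3 SD, cut at about 24% in these data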;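 note: 0% = DMSO plus EC80 ATP and 100% = DMSO alone without ATP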
CHRM1 agonist = human M1 muscarinic receptor agonists, primary screen, Fluo-8 calcium fluorescence, CHO-K1 cells, HTS; activation, % at 3 µM; Muscarinic acetylcholine receptor M1 (Homo sapiens), P11229; AID 588814, 2011; hit rate 0.33% among 360,000; CHO-K1 hM1, agonist mode; 0% DMSO, 100% acetylcholine EC100;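 active = activation above the run's mean compound activation plus 3 SD, cut at about 16% in these data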;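 note: peak over basal fluorescence ratio within a 140 s kinetic read after compound addition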
Target sequence (P11229 whole entry, looked up): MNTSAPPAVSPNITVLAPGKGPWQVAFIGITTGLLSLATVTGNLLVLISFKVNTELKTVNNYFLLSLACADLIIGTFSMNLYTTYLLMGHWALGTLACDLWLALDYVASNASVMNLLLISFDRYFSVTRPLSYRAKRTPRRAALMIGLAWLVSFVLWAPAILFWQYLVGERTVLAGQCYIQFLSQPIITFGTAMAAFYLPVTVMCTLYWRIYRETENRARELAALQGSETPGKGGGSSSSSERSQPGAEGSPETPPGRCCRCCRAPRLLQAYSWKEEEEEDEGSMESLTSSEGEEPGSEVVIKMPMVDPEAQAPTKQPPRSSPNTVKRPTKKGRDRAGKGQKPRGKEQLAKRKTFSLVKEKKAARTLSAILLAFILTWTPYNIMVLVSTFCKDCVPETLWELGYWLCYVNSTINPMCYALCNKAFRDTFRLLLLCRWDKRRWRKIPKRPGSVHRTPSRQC
CHO-K1 Ca ag = counter-screen for M1 agonists: effect in parental CHO-K1 cells; activation, % at 3 µM; Fluo-8 calcium fluorescence; scaled to maximal ATP response, vehicle zero; hit rate 0.48% among 360,000; AID 602248, 2012; in the data active = activation above about 15%;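 note: untransfected CHO-K1 host cells lacking M1 receptor as counterscreen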
CHRM1 antagonist = human M1 muscarinic receptor antagonists, primary screen, CHO-K1 cells, Fluo-8 calcium fluorescence, 1536-well; Muscarinic acetylcholine receptor M1 (Homo sapiens), P11229; CHO-K1 hM1, ACh EC80 antagonist; inhibition, % at 3 µM; hit rate 1.3% among 360,000; AID 588852, 2011;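 active = percent inhibition above its own plate's cutoff, namely the mean of that plate's compound wells plus 3 SD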;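 note: peak over basal fluorescence ratio during 140 s after agonist addition; 0% = ACh EC80 plus DMSO and 100% = DMSO alone without agonist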
CHO-K1 Ca PAM = nonselective calcium activators in parental CHO-K1 cells, primary screen, counter-screen for M1 PAM project, cell-based, Fluo-8 calcium fluorescence, full deck, 1536-well | activation, % at 3 µM | hit rate 0.02% among 360,000 | ATP EC20; 0% at ATP EC20, 100% at ATP max | AID 602247, 2012;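 active = activation above the run cutoff, the mean activation of all test compounds plus 3 SD, cut at about 40% in these data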;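 note: peak over basal fluorescence ratio in a 140 s read after ATP addition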
M1 PAM = human M1 muscarinic receptor positive allosteric modulators, primary screen, CHO-K1 cells, Fluo-8 calcium fluorescence, 1536-well; CHO-K1 hM1, ACh EC20; 0% = ACh EC20, 100% = maximal ACh; activation, % at 3 µM; hit rate 0.088% among 360,000; AID 588819, 2011; in the data active = activation above about 19%, passing the limit was not always enough
Numbers without * were called inactive. The list is not random: actives were taken first. Their share in the collection is about 2.4%.

SMILES	CHO-K1 Ca antag	CHRM1 agonist	CHO-K1 Ca ag	CHRM1 antagonist	CHO-K1 Ca PAM	M1 PAM
CCNC(=S)Nc1cc(-c2ccc(Cl)cc2)[nH]n1	-11	-3	3	-13	19	13
O=S(=O)(c1ccc(NC(=S)NC2CCCC2)cc1)N1CCCC1	25*	-7	4	10	-10	-15
Clc1ccc(OCCCCN2CCCCC2)cc1	11	-9	1	16	0	-11
CCOC(=O)C1=C(COC(=O)/C=C/c2ccc(F)cc2)NC(=O)NC1C (configuration not stated)	-3	2	7	5	4	-10
Nc1c(C(=O)NCc2ccco2)c2nc3ccccc3nc2n1CCc1ccccc1F	-9	2	2	-4	25	8
Cc1cc(C)n2nc(S(=O)(=O)N(C)Cc3ccccc3)nc2n1	0	-6	0	-10	5	10
COc1ccccc1CN(C)C[C@H]1OCc2cnnn2CCCC(=O)N([C@H](C)CO)C[C@@H]1C	20	0	0	-17	-8	10
O=C(NC1CCCCCC1)c1cc(S(=O)(=O)N2CCC3(CC2)OCCO3)ccc1F	-36	-2	4	-8	17	8
Cn1nnc(NC(=S)NC(=O)c2ccc3ccccc3c2)n1	-5	-3	1	-5	13	1
O=C(Nc1ccc(F)cc1)Nc1cc(OCC(F)(F)F)cc(OCC(F)(F)F)c1	32*	1	14	18	-13	-18
COc1cccc(C(=O)C2CCCN(Cc3cccc(-n4nc(C)cc4C)c3)C2)c1 (configuration not stated)	1	-10	1	60*	2	-30
Cc1cc(CSc2ccccc2)ccc1NC(=O)c1ccc(Cl)c([N+](=O)[O-])c1	28*	-5	-1	-10	6	0
Cc1cc(Br)ccc1NC(=O)CN(C)C(=O)Cn1c(=O)cnc2ccccc21	1	-6	0	29*	-21	-17
CCN(CC)CCCNC(=O)c1cc(-c2ccccc2)c(N2CCCCC2)s1	-14	-9	3	55*	9	-25
CCN(C1CCCCC1)S(=O)(=O)c1ccc(-n2cnnn2)c(C)c1	-7	-1	2	-11	-14	2
Cc1cccc(C(=O)Oc2ccc(/C=N/NC(=O)c3ccc(O)cc3)cc2)c1	11	0	6	41*	-16	-12
Cc1ccc2c(c1)NC(=O)C(CC(=O)NCCN(CC(C)C)CC(C)C)O2 (configuration not stated)	0	-14	0	28*	16	-19
CCCCN(C)C(=O)c1cn(C)c2ccc(S(=O)(=O)N(C)C)cc2c1=O	8	2	-1	-1	4	0
CC(NC(=O)CN1CCCC1)C12CC3CC(CC(C3)C1)C2 (configuration not stated)	1	-4	0	3	-6	9
O=C(c1cc(-c2cccs2)nn1-c1ccccc1)N1CCN(S(=O)(=O)c2ccccc2)CC1	2	-6	4	28*	-2	-12
O=C(O)C1CC1(c1ccccc1)c1ccccc1 (configuration not stated)	5	-2	-1	-19	-20	10
CSc1ccc(C(=O)C2CCCN(Cc3cccc4nccnc34)C2)cc1 (configuration not stated)	-20	-8	2	68*	19	-25
CCn1c(C)c(C(C)=O)c(N2CCCC2)nc1=S	-6	-4	0	40*	19	-18
COc1ccc(Nc2cc(NCCCO)c([N+](=O)[O-])c3nonc23)cc1	-8	-4	-2	-4	7	2
CC(C(=O)Nc1ccc(OCc2ccccc2)cc1)N1CCCC1 (configuration not stated)	0	-8	1	49*	-13	-24
SMILES	CHO-K1 Ca antag	CHRM1 agonist	CHO-K1 Ca ag	CHRM1 antagonist	CHO-K1 Ca PAM	M1 PAM
COc1ccc(C(=O)NCc2ccc(C(=O)O)o2)cc1	0	-2	0	-4	-1	3
CC(=O)Nc1ccc(-c2ccnc3c2CC(C)(C(=O)Nc2ccc(F)c(Cl)c2)O3)cc1 (configuration not stated)	-6	0	2	2	11	-4
CCc1ccc2nc(N(CCCN(C)C)C(=O)c3ccc(S(=O)(=O)N4CCCC4)cc3)sc2c1	-4	-5	6	39*	10	-20
O=C(NCC1CCCO1)Nc1cc(Cl)cc(Cl)c1 (configuration not stated)	25*	1	1	6	-7	6
Cc1cc(N2CCCC2)c(F)cc1/C=C\[N+](=O)[O-]	28*	28*	25*	20	-2	9
O=C(NC(c1ccccc1)c1ccccc1)C1CCCO1 (configuration not stated)	4	-2	21*	-4	5	7
CC(C)(C)C(=O)N1CCC[C@H]1C(O)(c1ccccc1)c1ccccc1	8	-4	-1	-1	-2	1
N#C/C(=C\c1coc2ccc(O)cc2c1=O)C(=O)Nc1nc2ccccc2s1	40*	62*	58*	21	-19	-13
CC(C(O)C12CC3CC(CC(C3)C1)C2)N1CCCCC1 (configuration not stated)	-4	-10	0	59*	6	-28
COc1ccc(-c2nc3c(c4nnc(SC(C)C(=O)Nc5ccccc5)n24)COC(C)(C)C3)cc1 (configuration not stated)	-7	-4	0	-17	19	14
O=C(COc1ccc(Cl)cc1Cl)NNC(=S)NC(=O)c1ccco1	-9	-2	0	-1	12	-1
Cc1cc(C(=O)CSc2nc(N)cc(=O)[nH]2)c(C)n1CC1CCCO1 (configuration not stated)	-5	-6	0	-10	5	7
COc1ccc(OC)c(S(=O)(=O)Nc2cc3c4c(c2)CCN4C(=O)CC3)c1	-8	-2	1	-14	12	13
CCCCOP(=O)(c1ccc(N(C)C)cc1)C(Nc1ccccc1)c1ccccc1 (configuration not stated)	11	-3	27*	30	14	-14
CN(CC(=O)Nc1cccc(F)c1)CC(=O)Nc1cccc(S(=O)(=O)N(C)c2ccccc2)c1	-8	-3	11	17	8	-8
Cc1cc2c3c([nH]c2cc1S(=O)(=O)NCc1ccc(CN2CCCCCC2)o1)CC(C)(C)CC3=O	-13	-14	0	52*	18	-36
Cc1ccccc1Nc1nc(N)nc(COC(=O)c2ccc(O)cc2)n1	-4	19*	7	-6	26	12
CN(C)c1cccc(C(=O)OCC(=O)Nc2ccccc2Sc2ccccc2)c1	31*	-6	-1	18	-14	-11
